Assay results: PubChem BioAssay (EPA / NIEHS)
Calls of active or inactive are those of the source. How the source made its calls: active means hit-call score of the fitted dose curve at least 0.9, where 1 is the maximum; inactive means score below 0.9.

Legend:
Conditions in all cases: mRNA level, 48 h; actives raise or lower the signal
[1] = read-out: Glutamate-cysteine ligase regulatory (GCLM), GCLM (gene 2730); assay: LTEA_HepaRG_GCLM: Life Technologies and Expression Analysis (LTEA) Assay for Glutamate-cysteine ligase regulatory (GCLM) using HepaRG (AID 2283500)
Method in brief: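 HepaRG, 48 h dosing, 100 uM top, half-log x8, 0.5% DMSO vehicle. Readout: GCLM mRNA by TaqMan qRT-PCR, housekeeping-normalized (ACTB/GAPDH/POLR2A). Curves fit bidirectionally vs DMSO baseline.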

[2] = read-out: Glutathione S-transferase M3 (GSTM3), GSTM3 (gene 2947); assay: LTEA_HepaRG_GSTM3: Life Technologies and Expression Analysis (LTEA) Assay for Glutathione S-transferase M3 (GSTM3) using HepaRG (AID 2283501)
Method in brief: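 Differentiated human HepaRG cells were exposed in duplicate for 48 h in serum-free induction medium, 8 points from 100 uM top in half-log steps, 0.5% DMSO. GSTM3 mRNA was measured by TaqMan qRT-PCR, normalized to ACTB, GAPDH and POLR2A; bidirectional fit versus DMSO.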

[3] = read-out: Heat shock 70 kDa protein 1 (HSPA1A), gene 3303; assay: LTEA_HepaRG_HSPA1A: Life Technologies and Expression Analysis (LTEA) Assay for Heat shock 70 kDa protein 1 (HSPA1A) using HepaRG (AID 2283502)
Method in brief: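 HepaRG, 48 h exposure, 8-pt half-log CRC from 100 uM in 0.5% DMSO, duplicates. Readout: TaqMan qRT-PCR of HSPA1A mRNA, housekeeping-normalized (ACTB/GAPDH/POLR2A). Bidirectional fit vs 0.5% DMSO baseline.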

[4] = read-out: Hypoxia-inducible factor 1-alpha (Homo sapiens) (UniProt Q16665); assay: LTEA_HepaRG_HIF1A: Life Technologies and Expression Analysis (LTEA) Assay for Hypoxia-inducible factor 1 (HIF1A) Trancription factor using HepaRG (AID 2283503)
Method in brief: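 Gain- or loss-of-signal HIF1A mRNA changes are fitted against a DMSO baseline. HepaRG cultures receive eight concentrations, highest 100 uM, for 48 h in serum-free induction medium with 0.5% DMSO.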

[5] = read-out: 3-Hydroxy-3-Methylglutaryl-CoA Synthase 2 (HMGCS2), HMGCS2 (gene 3158); assay: LTEA_HepaRG_HMGCS2: Life Technologies and Expression Analysis (LTEA) Assay for 3-Hydroxy-3-Methylglutaryl-CoA Synthase 2 (HMGCS2) using HepaRG (AID 2283504)
Method in brief: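 Human HepaRG cells in serum-free induction medium were exposed in duplicate for 48 h to 8-point half-log series from 100 uM top in 0.5% DMSO. HMGCS2 mRNA measured by TaqMan qRT-PCR, normalised to ACTB, GAPDH, POLR2A; bidirectional fit versus DMSO.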

[6] = read-out: Insulin Like Growth Factor 1 (IGF1), IGF1 (gene 3479); assay: LTEA_HepaRG_IGF1: Life Technologies and Expression Analysis (LTEA) Assay for Insulin Like Growth Factor 1 (IGF1) using HepaRG (AID 2283506)
Method in brief: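 qRT-PCR readout of IGF1 mRNA, normalized to three housekeeping genes, after 48 h chemical exposure of HepaRG cells. Concentrations: 8-point half-log series, top 100 uM, 0.5% DMSO vehicle. Gain or loss fitted against DMSO baseline.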

[7] = read-out: Intercellular Adhesion Molecule 1 (ICAM1), ICAM1 (gene 3383); assay: LTEA_HepaRG_ICAM1: Life Technologies and Expression Analysis (LTEA) Assay for Intercellular Adhesion Molecule 1 (ICAM1) using HepaRG (AID 2283507)
Method in brief: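 Differentiated human HepaRG cells in serum-free induction medium exposed 48 h in duplicate to 8 half-log concentrations (top 100 uM, 0.5% DMSO). ICAM1 mRNA quantified by TaqMan qRT-PCR, normalized to ACTB, GAPDH and POLR2A; bidirectional fitting versus DMSO.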

[8] = read-out: Insulin-like growth factor-binding protein 1 (IGFBP1), IGFBP1 (gene 3484); assay: LTEA_HepaRG_IGFBP1: Life Technologies and Expression Analysis (LTEA) Assay for Insulin-like growth factor-binding protein 1 (IGFBP1) using HepaRG (AID 2283508)
Method in brief: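 HepaRG cells, plated 48 h then switched to serum-free induction medium, exposed in duplicate for 48 h to 8-point half-log series from 100 uM in 0.5% DMSO. mRNA measured by qRT-PCR, normalized to ACTB/GAPDH/POLR2A; bidirectional fit versus DMSO.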

[9] = read-out: Interleukin 6 (IL6), IL6 (gene 3569); assay: LTEA_HepaRG_IL6: Life Technologies and Expression Analysis (LTEA) Assay for Interleukin 6 (IL6) using HepaRG (AID 2283509)
Method in brief: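 qRT-PCR read-out of IL6 transcript, normalized to three housekeeping genes, after 48 h chemical exposure of HepaRG cells; 8-point half-log series, top 100 uM, 0.5% DMSO vehicle. Bidirectional curve fitting against DMSO baseline.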

[10] = read-out: Interleukin 6 Receptor (IL6R), IL6R (gene 3570); assay: LTEA_HepaRG_IL6R: Life Technologies and Expression Analysis (LTEA) Assay for Interleukin 6 Receptor (IL6R) using HepaRG (AID 2283510)
Method in brief: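 HepaRG, 48 h exposure, 8-pt half-log series, top 100 uM, 0.5% DMSO vehicle, duplicates. Read-out: TaqMan qRT-PCR of IL6R transcript, housekeeping-gene normalized. Gain or loss fitted relative to DMSO baseline.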

[11] = read-out: Potassium channel subfamily K member 1 (KCNK1), KCNK1 (gene 3775); assay: LTEA_HepaRG_KCNK1: Life Technologies and Expression Analysis (LTEA) Assay for Potassium channel subfamily K member 1 (KCNK1) using HepaRG (AID 2283511)
Method in brief: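 HepaRG, 48 h exposure, 8-pt half-log series top 100 uM, 0.5% DMSO vehicle, duplicates. Readout: KCNK1 transcript by qRT-PCR (Fluidigm array), housekeeping-normalized; bidirectional curve fit relative to DMSO baseline.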

[12] = read-out: Keratin 19 (KRT19), KRT19 (gene 3880); assay: LTEA_HepaRG_KRT19: Life Technologies and Expression Analysis (LTEA) Assay for Keratin 19 (KRT19) using HepaRG (AID 2283512)
Method in brief: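 Differentiated HepaRG cells in serum-free induction medium, exposed 48 h in duplicate to 8 half-log concentrations up to 100 uM in 0.5% DMSO. KRT19 mRNA by qRT-PCR, normalized to ACTB, GAPDH, POLR2A; bidirectional fit vs DMSO.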

[13] = read-out: JUN Transcription Factor, JUN (gene 3725); assay: LTEA_HepaRG_JUN: Life Technologies and Expression Analysis (LTEA) Assay for JUN Transcription Factor using HepaRG (AID 2283513)
Method in brief: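 HepaRG, 48 h exposure, 8-pt half-log series top 100 uM, 0.5% DMSO, duplicate. JUN mRNA by qRT-PCR (Fluidigm), housekeeping-normalized (ACTB/GAPDH/POLR2A); bidirectional curve fit vs DMSO baseline.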

[14] = read-out: Lipase C (LIPC), LIPC (gene 3990); assay: LTEA_HepaRG_LIPC: Life Technologies and Expression Analysis (LTEA) Assay for Lipase C (LIPC) using HepaRG (AID 2283514)
Method in brief: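 HepaRG, 48 h exposure, 8-pt half-log series from 100 uM in 0.5% DMSO, duplicates. Readout: LIPC mRNA by Fluidigm qRT-PCR, housekeeping-normalized (ACTB/GAPDH/POLR2A). Gain or loss fitted bidirectionally against DMSO baseline.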

[15] = read-out: Lipoprotein lipase (LPL), LPL (gene 4023); assay: LTEA_HepaRG_LPL: Life Technologies and Expression Analysis (LTEA) Assay for Lipoprotein lipase (LPL) using HepaRG (AID 2283515)
Method in brief: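 HepaRG, 48 h exposure, 8-pt half-log dilutions from 100 uM, 0.5% DMSO vehicle, duplicates; qRT-PCR (Fluidigm array) of LPL mRNA vs housekeeping genes; bidirectional curve fit relative to DMSO baseline.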

[16] = read-out: MicroRNA 122 (MIR122), gene 406906; assay: LTEA_HepaRG_MIR122: Life Technologies and Expression Analysis (LTEA) Assay for MicroRNA 122 (MIR122) using HepaRG (AID 2283516); further: the transcript read is the microRNA miR-122
Method in brief: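 qRT-PCR read-out (TaqMan, Fluidigm array), normalized to three housekeeping genes; HepaRG cells dosed 48 h at 8 concentrations up to 100 uM in 0.5% DMSO, duplicate; gain or loss fitted against DMSO baseline.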

[17] = read-out: matrix metalloproteinase-10 (MMP10), MMP10 (gene 4319); assay: LTEA_HepaRG_MMP10: Life Technologies and Expression Analysis (LTEA) Assay for matrix metalloproteinase-10 (MMP10) using HepaRG (AID 2283517)
Method in brief: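 Transcript levels come from Fluidigm qRT-PCR normalized to three housekeeping genes, with curves fitted bidirectionally against 0.5% DMSO. Human HepaRG cells were dosed for 48 hours at concentrations up to 100 uM.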

MYC, MYC (gene 4609) = assay: LTEA_HepaRG_MYC: Life Technologies and Expression Analysis (LTEA) Assay for MYC using HepaRG (AID 2283518)
Method in brief: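 Differentiated HepaRG cells exposed 48 h in serum-free induction medium to 8 concentrations (top 100 uM, half-log steps; 0.5% DMSO), duplicate. MYC mRNA measured by Fluidigm qRT-PCR, normalized to ACTB, GAPDH, POLR2A; bidirectional fit versus DMSO.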

[18] = read-out: matrix metalloproteinase-3 (MMP3), MMP3 (gene 4314); assay: LTEA_HepaRG_MMP3: Life Technologies and Expression Analysis (LTEA) Assay for matrix metalloproteinase-3 (MMP3) using HepaRG (AID 2283519)
Method in brief: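 qRT-PCR read-out of MMP3 mRNA (normalised to three housekeeping genes) in HepaRG liver cells after 48 h chemical exposure; 8-point half-log series, top 100 uM, 0.5% DMSO vehicle. Bidirectional curve fitting against DMSO baseline.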

HGF (gene 3082) = assay: LTEA_HepaRG_HGF: Life Technologies and Expression Analysis (LTEA) Assay for Hepatocyte Growth Facto (HGF) using HepaRG (AID 2283505)
Method in brief: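 Differentiated HepaRG cells in serum-free induction medium exposed 48 h in duplicate, 8 half-log concentrations from 100 uM in 0.5% DMSO. HGF mRNA by qRT-PCR, normalised to ACTB, GAPDH, POLR2A; bidirectional fitting.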

Measured: AC50

Hypoxia-inducible factor 1-alpha (Homo sapiens), sequence (Q16665 whole entry, looked up): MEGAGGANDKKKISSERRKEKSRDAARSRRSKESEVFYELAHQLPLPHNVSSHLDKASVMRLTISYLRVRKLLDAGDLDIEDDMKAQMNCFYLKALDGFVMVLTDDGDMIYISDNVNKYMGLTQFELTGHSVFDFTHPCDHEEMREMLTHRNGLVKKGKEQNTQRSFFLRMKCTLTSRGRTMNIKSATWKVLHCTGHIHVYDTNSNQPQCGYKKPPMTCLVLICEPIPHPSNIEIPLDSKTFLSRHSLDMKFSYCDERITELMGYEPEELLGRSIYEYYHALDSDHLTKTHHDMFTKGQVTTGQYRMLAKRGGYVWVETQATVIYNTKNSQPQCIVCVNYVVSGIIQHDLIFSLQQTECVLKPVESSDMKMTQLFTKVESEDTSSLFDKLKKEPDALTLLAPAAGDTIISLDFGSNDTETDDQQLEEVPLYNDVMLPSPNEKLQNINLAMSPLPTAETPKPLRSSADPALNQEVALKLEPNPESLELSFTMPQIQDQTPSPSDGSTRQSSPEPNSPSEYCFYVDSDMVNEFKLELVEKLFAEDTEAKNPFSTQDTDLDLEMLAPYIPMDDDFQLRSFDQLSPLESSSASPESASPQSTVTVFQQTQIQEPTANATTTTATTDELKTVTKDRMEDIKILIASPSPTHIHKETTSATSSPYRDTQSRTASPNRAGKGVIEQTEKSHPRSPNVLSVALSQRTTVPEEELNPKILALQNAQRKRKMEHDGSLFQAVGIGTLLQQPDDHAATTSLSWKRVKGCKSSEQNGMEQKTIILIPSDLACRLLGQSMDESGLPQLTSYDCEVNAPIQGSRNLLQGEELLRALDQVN

COCc1cnc(C2=NC(C)(C(C)C)C(=O)N2)c(C(=O)O)c1 (configuration not stated)
not listed: HGF (gene 3082)
inactive: all other assays above

CCCCC(C#N)(Cn1cncn1)c1ccc(Cl)cc1 (configuration not stated)
active: [5] 78.1 µM | [6] 68.7 µM | [18] 73.1 µM
not listed: HGF (gene 3082)
inactive: all other assays above

CC(C)C1(C)N=C(c2ncccc2C(=O)O)NC1=O (configuration not stated)
not listed: [12]
inactive: all other assays above

CC1(C)C(C(=O)OC(C#N)c2cccc(Oc3ccccc3)c2)C1(C)C (configuration not stated)
inactive: all assays above

CCOP(=O)(OCC)Oc1nc(Cl)c(Cl)cc1Cl
active: [4] 49.8 µM | [5] 84.8 µM | [10] 60.2 µM | [14] 78.7 µM | [15] 61.5 µM | [16] 87.7 µM | MYC, MYC (gene 4609) 49.8 µM | [18] 62.7 µM
inactive: all other assays above
